Abeta rescue: A-beta toxicity reversal in yeast. 410,000 tested, 0.063% active. yeast expressing A-beta42, growth rescue, OD600, 48 h; response scale: 0% DMSO, 100% iron-clioquinol control. Potency, µM (top dose mostly 46.1 µM), actives largely listed as activators; also: nearly all actives have a fitted effect of over 55% in size
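Yeast A-beta toxicity model in growth medium with pinned compounds, 48 h at 30 C; growth read as absorbance at 600 nm. Normalized to FeCl3/clioquinol equimolar mix (positive) and DMSO (negative).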
FUS suppressor: rescues growth of FUS-expressing yeast; S. cerevisiae FUS-expressing, growth rescue, OD600, 24 h; Potency, µM (doses to about 76.6 µM), actives largely listed as activators; 390,000 tested, 0.24% active; AID 1347120;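 also: plate controls were DMSO vehicle for no effect and reference control for full effect; nearly all actives have a fitted effect of over 55% in size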
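Read-out: OD at 600 nm after 24hr at 30C, reporting rescue of FUS-induced yeast toxicity. Cells at OD 0.005 in galactose (2%) minimal medium; compounds tested in a dilution series; CP55940 titration from 92uM final as control.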
aSyn yeast inh: alpha-synuclein toxicity inhibition in yeast. AID 652106. Yeast expressing alpha-synuclein, growth rescue, BacTiter-Glo, 24 h. 370,000 tested, 0.14% active. Potency, µM (doses to about 46.1 µM), without a hit: at the top dose growth rescue (activation), most hits filed as activators; also: % of control where 0% means no effect; nearly all actives have a fitted effect of over 65% in size
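Galactose-induced alpha-syn yeast (OD600=0.02, raffinose-pregrown) + pinned cpd, 24 hr, 30 deg C; growth by BacTiter-Glo luminescence. Growth restoration scores as activation.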
TDP-43 yeast inh: inhibitors of TDP-43 toxicity in yeast. AID 652104. 410,000 tested, 1.8% active. Potency, µM (top dose mostly 46.1 µM), inactives show at the highest dose growth rescue (activation), actives largely listed as activators. TDP-43 expressing yeast growth rescue, BacTiter-Glo, 24 h; also: % of control where 0% means no effect; nearly all actives have a fitted effect of over 50% in size
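Luminescence from BacTiter-Glo reports growth of TDP-43-expressing yeast after 24 hr at 30 deg C with compound. Cells were raffinose-pregrown to mid-log, then seeded in galactose medium at OD600=0.02.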
Active calls of the source: *; i = inactive; ? = inconclusive; . = not tested or not shown; [ ] = dose if it differs, or a comment. A selection: hits, their analogues and other compounds. The true share with any hit is near 2.1%. Calls follow the shape of the dose curve; as a rule, active = well fitted curve in the direction sought with a large enough effect; inconclusive = small, poorly fitted or top-dose-only effect, or another doubt; inactive = no such curve, though single readings can be large; an effect the other way counts as inactive or inconclusive. Potency is read from the fitted curve at half-maximal effect.

SMILES	Abeta rescue	FUS suppressor	aSyn yeast inh	TDP-43 yeast inh
O=C(CN1C(=O)CCSc2ccccc21)Nc1ccc(F)cc1F	.	i	.	.
O=C(NCc1cccc(Cl)c1)c1cc(COc2ccc3ncccc3c2)on1	i	i	-11%	14µM*
Cc1ccc(NC(=S)NC(=O)C2CCCC2)cc1C	8.9µM*	i	-23%	25%
CC(=O)N(c1ccc(Cl)cc1)c1cn(C(C)=O)c2ccccc12	i	i	12%	20µM*
Cc1ccc2nc(N3CCN(c4cccc(C)c4C)CC3)c3nncn3c2c1	i	i	.	20%
CCOC(=O)c1ccc(S(=O)(=O)NCC(c2ccc(N(C)C)cc2)c2c[nH]c3ccccc23)cc1 (configuration not stated)	i	?	-2%	3.2µM*
O=C(O)c1ccc(N/N=C/c2ccc(-c3cccc(Cl)c3)o2)cc1	i	i	-16%	18µM*
O=C(NCCc1ccccc1)c1sc2ncccc2c1-n1cccc1	i	i	.	22µM*
CC(=O)Nc1ccc(NC(=O)CSc2nc3ccccc3nc2N2CCCCC2)cc1	i	i	6%	4%
O=C(NCc1ccco1)OC1CCC12CCC(c1ccccc1)CC2 (configuration not stated)	.	i	.	.
CCCOC(=O)c1ccc(NC(=O)COC(=O)C2CCN(c3ccc(C(F)(F)F)cn3)CC2)cc1	i	i	0%[1.84 µM]	?
COc1cccc(C(=O)Nc2nnc(-c3ccc(F)cc3)o2)c1	?	i	10µM*	7.1µM*
Cc1csc(NC(=O)c2ccc(COc3cccc(F)c3)o2)n1	.	i	.	.
O=C1Cc2ccccc2C(=O)N1Cc1cccc(Cl)c1	i	i	0%	13µM*
CC(C)NC(=S)N/N=C/c1cccs1	?	i	-8%	9%
O=C(OCCN1CCN(C2CN(Cc3cn(Cc4ccccc4F)nn3)S(=O)(=O)C2)CC1)c1cc2ccccc2o1 (configuration not stated)	.	i	.	.
CC(=O)N1c2ccc(S(=O)(=O)NCC3CCC(C(=O)Nc4cccc(F)c4)CC3)cc2CC1C (configuration not stated)	i	i	.	-8%
COc1ccc(C(=O)C2CCN(c3ncnc4sccc34)CC2)cc1	.	i	.	.
CCCC(=O)Nc1cccc(OCc2cc(=O)n3cccc(C)c3n2)c1	i	i	.	?
Cc1cc(NC(=O)c2ccc(Br)cc2)nc(C)n1	i	i	-2%	16µM*
Cc1cc(N2CCOc3ccccc32)nc2ccccc12	.	i	.	.
COc1ccc(OC)c(NC(=O)CSc2ccc(-c3cccs3)nn2)c1	i	i	.	10%
COC(=O)C(C[N+](=O)[O-])C1=C(O)CC(C)(C)CC1=O (configuration not stated)	.	i	.	.
CCCCCCC(=O)NC1CCCCN(Cc2ccc(C)cc2)C1=O (configuration not stated)	.	i	.	.
CCOc1ccc(C(=O)CC(C(=O)O)N2CCCCC2)cc1 (configuration not stated)	i	i	1%[1.84 µM]	35µM*
SMILES	Abeta rescue	FUS suppressor	aSyn yeast inh	TDP-43 yeast inh
CCOC(=O)c1c(/N=C/C2=C(O)CCCC2=O)sc(C)c1C	i	i	1%	-11%
Cc1ccc(Nc2ncnc3c2cnn3-c2ccccc2)c(C)c1	i	i	3%	35µM*
O=C(c1cccc(F)c1)N1CCN(c2cccc(C(F)(F)F)c2)CC1	i	i	12%	14µM*
Cc1nc(-c2ccccc2)sc1CCNC(=O)c1ccco1	i	i	-14%	18µM*
O=C(c1cscn1)N1CCC(Oc2cccnc2)CC1	.	i	.	.
CCn1c(/C=C2\C(=O)N(C)c3ccccc32)nc2ccccc2c1=O	i	i	1%	?
O=CN1Cc2ccccc2-c2ccccc2C1	i	i	18%	13µM*
O=C(c1cc2c(Cl)nc3ccccc3c2s1)N1CCCCC1	i	i	.	35µM*
CC(=O)Nc1cc(C(=O)NCc2ccccc2Cl)ccc1Sc1ccc(F)cc1	i	i	.	22µM*
CN1C(=O)C2(OCC(C)([N+](=O)[O-])CO2)c2ccccc21 (configuration not stated)	i	i	-2%	5%
CCOc1cccc2sc(N(Cc3cccnc3)C(=O)c3ccc(C#N)cc3)nc12	i	i	.	-3%
CC(=O)Oc1ccc(-c2csc(Nc3cccc(C)n3)n2)cc1	i	i	-24%	7%
O=C(Nc1ccc(Cl)c(Cl)c1)N1CCC(c2ccccc2)C1 (configuration not stated)	i	i	.	35µM*
Oc1ccc(Nc2ccc3ccccc3c2)cc1	i	i	-22%	22µM*
O=C1c2ccccc2/C(=C\c2ccc3[nH]ccc3c2)N1c1ccccc1	i	i	-22%	?
CC(c1ccccc1)n1cc(C(=O)NCCCN2CCCC2)nn1 (configuration not stated)	.	i	.	.
CCOc1ccc(S(=O)(=O)c2cn(Cc3ccc(C)cc3)c3ccc(OC)cc3c2=O)cc1	i	16µM*	.	21%
NC(=S)c1cnn2c(-c3cccc(C(F)(F)F)c3)ccnc12	6.3µM*	i	-11%	?
COc1ccc(/C=C2\CC3(OC(=O)c4ccc(F)cc4)CCCN2C3)cc1 (configuration not stated)	.	i	.	.
COc1ccc(C(=O)N2CCC(n3nnc4cc(F)ccc43)CC2)cc1OC	i	i	4%	0%
Cn1c(=O)c2[nH]c(SCC(=O)NCCc3cccc(F)c3)nc2n(C)c1=O	.	i	.	.
Cc1ccc(CC2(C)C(=O)Nc3c(Cl)ccc(Cl)c32)cc1 (configuration not stated)	i	i	18µM*	0%
Cc1sc2ccccc2[n+]1CCCCBr	.	.	-6%	.
CC(Sc1ccc2ccccc2n1)C(=O)O (configuration not stated)	i	i	-17%	11µM*
COc1cccc(-c2nc(NC(C)C)c3ccccc3n2)c1O	i	i	-2%	20µM*
SMILES	Abeta rescue	FUS suppressor	aSyn yeast inh	TDP-43 yeast inh
Cc1ccc2nc(-c3ccco3)c(Cc3ccccc3)n2c1	i	i	-16%	24%
O=C(c1ccc(O)cc1)c1ccc(Cl)cc1	i	i	10%	11µM*
O=S1(=O)C=CCN1Cc1cn(Cc2cccc(Cl)c2)nn1	.	i	.	.
O=C(CCCn1c(=O)c2cccn2c2ccccc21)Nc1cccc(Cl)c1	i	i	.	2%
O=C(CN1CCCc2ccccc21)NCc1ccc2c(c1)OCO2	i	i	15%	11µM*
CCOc1ccccc1NC(=O)CCC(=O)Nc1ccccc1OCC	i	i	-3%	12%
O=S(=O)(Nc1ccc(Br)cn1)c1ccc(Cl)s1	i	i	5%	11µM*
Cc1ccc(C2=NOC(=O)/C2=C\c2ccccc2)cc1	?	i	13%	25µM*
Cc1c(C(=O)N2CCN(c3cccc(Cl)c3)CC2)cccc1[N+](=O)[O-]	?	i	23%	22µM*
Cc1ccc(C(=O)NC(=S)NCc2ccccc2)cc1	?	i	-9%	16µM*

Screens deposited in PubChem BioAssay by National Center for Advancing Translational Sciences (NCATS).
